Common to all, as to type: functional
Assay [1] has as its system Plasmodium falciparum. The assay can be described thus: GSK_TCMDC: Inhibition of Plasmodium falciparum 3D7 in whole red blood cells, using parasite LDH activity as an index of growth. Test compounds present at 2uM.
For assay [2], the system named is Plasmodium falciparum. As to the kind of experiment: GSK_TCMDC: Inhibition of Plasmodium falciparum Dd2 in whole red blood cells, using parasite LDH activity as an index of growth. Test compounds present at 2uM.
A further assay has as its system HepG2. The assay can be described thus: GSK_TCMDC: Percent inhibition of human HepG2 cell line. Test compounds present at 10uM.

Several values for one entry are separate records, joined by “and”; a condition that tells them apart may be missing. Equal values may be shown once.

Inhibition data for ten compounds are collected here from ChEMBL document CHEMBL1157539, “Thousands of chemical starting points for antimalarial lead identification” (Nature, 2010).

Turning to `COc1ccc(Nc2cc(C)c3cc(NC(=O)c4ccncc4)ccc3n2)cc1`, the values for the Inhibition with Plasmodium falciparum [1], in the assay with Plasmodium falciparum [2] and with HepG2 were 98%, 26% and 0%, respectively.
The corresponding values for `COc1cc(C)nc2ccc(NC(=O)Nc3ccc4nc(C)cc(OC)c4c3)cc12` are 100%, 83% and 79%.
The corresponding values for `O=C(C=CC(=O)N1CCCCC1)NCc1ccccc1` are 100%, 0% and 6%.
On the same counts, the results for `Cc1cccc2nc(-c3cccc(-c4ccc(CN5CCC(C(N)=O)CC5)cc4)c3)[nH]c12.O=C(O)C(F)(F)F` are 89%, 9% and 0%.
As for `Cc1nc(SCC(=O)N2CCCC2=O)c2c(C)c(C)sc2n1`, the Inhibition came out at 96% in the assay with Plasmodium falciparum [1], 0% with Plasmodium falciparum [2] and 45% in the assay with HepG2.
Regarding `CCCC(C)Nc1nc(C)cc(N[C@@H](Cc2ccccc2)C(=O)NCCOc2ccccc2)n1.O=C(O)C(F)(F)F` (stereo not given in full), the Inhibition in the assay on Plasmodium falciparum [1] was found to be 100%; in the assay with Plasmodium falciparum [2], 68%; with HepG2, 10%.
Take `Cc1ccc(CCNCC(O)c2cccc(C(F)(F)F)c2)cc1.Cl` (stereo not given): the Inhibition in the assay on Plasmodium falciparum [1] stood at 94%; in the assay on Plasmodium falciparum [2] it was 83%; with HepG2, 0%.
On the same counts, the results for `CS(=O)(=O)NCCCNCc1cccc(-c2ccc(-c3nc4cc(C(F)(F)F)ccc4[nH]3)s2)c1.O=C(O)C(F)(F)F` are 100%, 51% and 11%.
`O=C(N[C@@H](CC1CCCCC1)C(=O)NC1CCCc2ccccc21)c1ccc(O)c(-c2cccc(C(F)(F)F)c2)c1` (stereo not given in full): the Inhibition is on record as 100% in the assay on Plasmodium falciparum [1], 99% in the assay on Plasmodium falciparum [2] and 0% in the assay with HepG2.
As for `Cc1cc(=O)c(-c2ccc(Oc3cccc(C(F)(F)F)c3)cc2)c(C)[nH]1`, the Inhibition in the assay with Plasmodium falciparum [1] is 97% and 96%; with Plasmodium falciparum [2], 97% and 95%; in the assay with HepG2 it was 8% and 14%.

What is called Inhibition is the drop in the measured response relative to a control, in per cent.
